High-throughput results deposited in PubChem by National Center for Advancing Translational Sciences (NCATS).
This is a sample that favours compounds with a hit; in the whole collection about 1.8% have one here.
VDR inhibitor: Inhibitors of the vitamin D receptor (VDR): qHTS | Potency, µM, usual class: inhibitors | VDR-SRC2-3 peptide fluorescence polarization, 2 h | AID 504847, 2011 | 0.93% of 400,000 active | Vitamin D3 receptor (Homo sapiens), P11473
Target sequence (P11473 whole entry, looked up): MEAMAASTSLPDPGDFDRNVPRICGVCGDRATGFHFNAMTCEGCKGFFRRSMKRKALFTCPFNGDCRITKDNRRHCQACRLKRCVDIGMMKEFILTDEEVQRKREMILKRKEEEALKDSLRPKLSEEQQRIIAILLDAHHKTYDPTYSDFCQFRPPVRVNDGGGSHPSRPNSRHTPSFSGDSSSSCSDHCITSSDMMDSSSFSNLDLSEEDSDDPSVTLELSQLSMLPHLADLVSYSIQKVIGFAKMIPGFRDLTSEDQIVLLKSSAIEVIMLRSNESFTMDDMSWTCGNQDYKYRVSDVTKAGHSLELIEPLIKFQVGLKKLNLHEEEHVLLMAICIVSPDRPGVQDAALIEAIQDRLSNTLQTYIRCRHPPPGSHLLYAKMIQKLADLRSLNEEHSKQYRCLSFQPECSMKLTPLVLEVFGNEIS
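After 23 nl compound addition and a short centrifugation, plates sat for 2 hours at ambient temperature; polarization of fluorescence then indicated loss of VDR binding to peptide SRC2-3.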
TrxR1 substrate: qHTS Assay for Substrates of Mammalian Selenoprotein Thioredoxin Reductase 1 (TrxR1): qHTS; purified TrxR1 substrate turnover, NADPH consumption readout; Potency, µM (doses to about 114 µM); 0.01% of 390,000 active; note: nearly all actives have a fitted effect of over 50% in size
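Rat TrxR1, dispensed at 90 nM, was prereduced with 400 uM NADPH (final) for 5 min at ~22 deg C, then incubated with compound 15 min before 400 uM selenite. A first-read NADPH fluorescence drop versus no-compound background flagged substrates.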
GCN5L2 inh: qHTS Assay for Inhibitors of GCN5L2; Histone acetyltransferase KAT2A (Homo sapiens), Q92830; GCN5L2 HAT assay, ThioGlo1 CoA-SH fluorescence; Potency, µM (series often up to 58.9 µM), actives largely listed as inhibitors; 0.21% of 390,000 active
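GCN5L2 (20 nM) in 50mM HEPES pH 7.5, 0.1mM EDTA, 0.01% Tween-20 preincubated 15 min with compounds at room temperature. Reaction started with H3(1-25) 75uM, acetyl-CoA 70uM, ThioGlo1 50uM; CoA-thiol fluorescence (Ex340/Em540) read at 0 and 20 min.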
TrxR1 inh: qHTS Assay for Inhibitors of Mammalian Selenoprotein Thioredoxin Reductase 1 (TrxR1): qHTS. recombinant rTrxR1, NADPH fluorescence consumption, selenite substrate. Potency, µM (titrated, usually from 114 µM), hits mostly inhibitors. 1% of 390,000 active; note: nearly all actives have a fitted effect of over 65% in size
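Rat TrxR1 (90 nM in the dispensed reagent) was pre-reduced with 400 uM NADPH for 5 min at room temperature, then incubated with compound for 15 min. After 400 uM selenite was added, NADPH fluorescence (Ex 340/Em 450 nm) was followed for 8 min.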
Numbers stand for hits; 0 = inactive; ? = inconclusive; - = no result shown; ! = repeats disagree. Calls come from the whole dose curve; as a rule, active = well fitted curve in the direction sought with a large enough effect; inconclusive = small, poorly fitted or top-dose-only effect, or another doubt; inactive = no such curve, though single readings can be large; an effect the other way counts as inactive or inconclusive.

SMILES | VDR inhibitor | TrxR1 substrate | GCN5L2 inh | TrxR1 inh
C/C=C1/C[C@@H](C)[C@](O)(CO)C(=O)OCC2=CCN3CC[C@@H](OC1=O)C23 (stereo not given in full) | 0 | - | 0 | -
CCN1C[C@@]2(COC)CCC(OC)[C@]34C5C[C@]6(O)[C@@H](OC)C[C@](OC(C)=O)(C([C@H](OC)C23)[C@H]14)C5[C@H]6OC(=O)c1ccc(OC)cc1 (stereo not given in full) | 0 | - | 0 | -
Cc1ccc(N2C(=O)NC(=O)/C(=C/c3cnn(-c4ccc(C)cc4)c3)C2=O)cc1 | ? | 0 | 0 | ?
CCNC(=S)NCCC1=c2ccccc2=N/C1=C\c1c(O)n(C)c(=O)n(C)c1=O | 31.6µM | 0 | 0 | ?
O=C(Nc1ccc(Oc2ccc(Cl)cc2)c(Cl)c1)c1cc(I)cc(I)c1O | ? | 0 | 25.1µM | 0
CNC(=O)Oc1ccc(-c2cn3cc(Cl)ccc3n2)cc1 | 0 | 0 | 0 | 22.4µM
CSc1ncc(/C=C2/C(=O)NC(=O)N(c3ccc(C)cc3)C2=O)cn1 | 39.8µM | 0 | 0 | 7.94µM
Cc1ccc(N2C(=O)NC(=O)/C(=C/c3ccoc3)C2=O)cc1 | 0 | 0 | 0 | 0
CN1CCc2cc3c(cc2[C@@H]1O)OCO3 | 0 | - | 7.94µM | -
O=C(Cc1ccccc1)NC(Cc1ccc(Cl)cc1)C(=O)O (stereo not given) | 0 | 0 | 0 | 0
NCC[C@H](NC(=O)[C@@H](N)CCCN=C(N)N[N+](=O)[O-])C(N)=O | 0 | - | 0 | -
O=C1C(I)=CC(=C(c2cc(I)c(O)c(I)c2)c2ccccc2C(=O)O)C=C1I | 35.5µM | - | 3.55µM | -
Cn1c(=O)oc(=O)c2ccccc21 | 0 | 0 | - | 56.2µM
C=CCc1cc(C=C2C(=O)NC(=O)NC2=O)cc(OC)c1OCc1ccc(C(=O)O)cc1 | 89.1µM | 0 | 0 | ?
CC(=O)OC1CCC2(C)C3=C(CCC2C1(C)C)[C@@]1(C)CCC(C(C)CCC=C(C)C)[C@@]1(C)CC3 (stereo not given in full) | ? | - | 0 | -
C[n+]1c(-c2ccccc2)c2cc(N)ccc2c2ccc(N)cc21 | 0 | 0 | 0 | 0
C[C@]12CC[C@@H]3c4ccc(O)cc4C[C@@H](CCCCCCCCCS(=O)CCCC(F)(F)C(F)(F)F)[C@H]3[C@@H]1CC[C@@H]2O (stereo not given in full) | 0 | ? | 0 | 0
CCCN1CCc2cc(O)cc3c2[C@H]1Cc1ccc(O)c(O)c1-3 | 5.01µM! | 0 | 0 | ?
C[C@H](CCC(=O)O)C[C@H](C)C[C@H](C)C(=O)/C=C(\O)[C@H](C)C[C@H](C)C/C=C/[C@@H](C)[C@@H](O)[C@@H](C)[C@@H](O)C[C@@H]1CC[C@@](C)([C@H]2CC[C@@](C)([C@@H](C)O)O2)O1 | ? | - | 0 | -
CSc1nc(N)c(N=Nc2ccc([As](=O)(O)O)cc2)c(=O)[nH]1 | 50.1µM | 0 | 0 | 3.98µM
CCC[C@@H]1CC2=CC(=O)CC[C@]2(C)[C@@H]2CC[C@@]3(C)[C@H](CC[C@]3(O)CCC(=O)O)[C@H]12 | 0 | - | 0 | -
CSCC[C@H](NC(=O)[C@H](CC(C)C)NC(=O)[C@@H](Cc1cnc[nH]1)NC(=O)[C@H](Cc1ccccc1)NC(=O)[C@@H](Cc1ccccc1)NC(=O)[C@@H](N)Cc1ccc(O)cc1)C(N)=O | 0 | - | 0 | -
c1ccc2c(c1)cc1ccc3cccc4ccc2c1c34 | 0 | 0 | - | 0
Nc1ccc2ccc3cccc[n+]3c2c1 | 0 | 0 | 0 | 70.8µM
O=C(Cc1ccc(N(CCCl)CCCl)cc1)NC(Cc1ccc(Cl)cc1)C(=O)O (stereo not given) | 0 | 0 | 0 | 39.8µM
SMILES | VDR inhibitor | TrxR1 substrate | GCN5L2 inh | TrxR1 inh
CN1C2CCC1CC(NC(=O)c1nn(C)c3ccccc13)C2 (stereo not given) | - | - | - | 0
CCC(C)C(=O)OC1C2CC3=C4CC(=O)OC(c5ccoc5)[C@]4(C)CCC3[C@@](C)(C2=O)C(CC(=O)OC)C1(C)C (stereo not given in full) | 39.8µM | - | 0 | -
ClC1=C(Cl)C(Cl)(C2(Cl)C(Cl)=C(Cl)C(Cl)=C2Cl)C(Cl)=C1Cl | 3.16µM | - | ? | -
CC(=O)NC(Cc1ccc(N(CCCl)CCCl)cc1)C(=O)O (stereo not given) | 0 | 0 | 0 | 31.6µM
CNCCc1ccc(OC)c(OC)c1 | 0 | 0 | ? | 20µM
CC(C)C[C@H](NC(=O)[C@H](Cc1ccccc1)NC(=O)CNC(=O)[C@@H](COC(C)(C)C)NC(=O)[C@@H](N)Cc1ccc(O)cc1)C(=O)N[C@H](C(=O)O)[C@@H](C)OC(C)(C)C | 0 | - | 0 | -
COc1ccc(CCN)cc1OC | 0 | 0 | ? | 0
O=C(O)CCCc1ccc(N(CCCl)CCCl)cc1 | ? | 0 | 0 | 50.1µM
CN1CCc2cc3c(cc2C1)OCO3 | 0 | 0 | - | 0
COC(=O)c1cc(Oc2ccc(Cl)cc2Cl)ccc1[N+](=O)[O-] | 0 | - | 0 | -
C=CCc1cc(C=C2C(=O)N(C)C(=O)N(C)C2=O)cc(OCC)c1OCc1ccccc1 | ? | 0 | 0 | ?
COC(=O)C12CC3=C[C@H](CC3=O)Cc3ccccc3[C@@H]1CNC2=O (stereo not given in full) | 0 | - | - | -
CC12C=CC(=O)C=C1CCC1C2=CCC2(C)C1CC[C@@H]2C(=O)CN1CCN(c2cc(N3CCCC3)nc(N3CCCC3)n2)CC1 (stereo not given in full) | 3.16µM | - | 0 | -
CCOc1ccc(N2C(=O)NC(=O)/C(=C/c3cnc(SC)nc3)C2=O)cc1 | 39.8µM | 0 | 0 | 3.98µM
O=C1C=CC(=O)c2c1ccc1c2ccc2ccccc21 | 3.16µM | - | 0 | -
CC(=O)OC1CC2C(C)(C)C(=O)C=C[C@]2(C)C2CC[C@]3(C)C(=CC(=O)OC3c3ccoc3)[C@]12C (stereo not given in full) | 20µM | - | 0 | -
COc1ccc(N=Nc2c(O)[nH]c(=S)[nH]c2=O)cc1 | 0 | 0 | 0 | 0
CS/C(N)=C(C#N)/C(C#N)=C(\N)SC | 44.7µM | - | ? | -
Nc1ccccc1C(=O)O | 0 | - | 0 | -
CN1CCc2cc(O)cc3c2[C@H]1Cc1ccc(O)c(O)c1-3 | 4.47µM! | 0 | 0 | ?
CCCN1CCc2cccc3c2C1Cc1ccc(O)c(O)c1-3 (stereo not given) | 0 | - | 0 | ?
COc1ccc2nc(/N=C/c3c(O)n(-c4cccc(Cl)c4)c(=O)[nH]c3=O)sc2c1 | 50.1µM | 0 | 0 | ?
Cc1ccc(-n2c(O)c(C=NCc3ccco3)c(=O)[nH]c2=S)cc1C | ? | 0 | 0 | 12.6µM
COc1cccc(-n2c(O)c(C=Nc3c(C)n(C)n(-c4ccccc4)c3=O)c(=O)[nH]c2=O)c1 | 0 | 0 | 0 | 0
